# Tests used:
# Experiment in all cases: DAPPL (digital affinity profiling via proximity ligation, sequencing); 10 mM Tris-HCl pH 7.5, 50 mM NaCl, 1 mM DTT, 4% glycerol, room temperature, 30 min; GST-TFs on glutathione beads, 16-mer random dsDNA library, 0.1% formaldehyde crosslink after washing; high values mean tight binding
# FLI1 = target: T1, FLI1 (Homo sapiens, UniProt Q01543 1-452); conditions: protein: recombinant; tags: N-terminal GST; dsDNA, one strand shown
# T1 sequence: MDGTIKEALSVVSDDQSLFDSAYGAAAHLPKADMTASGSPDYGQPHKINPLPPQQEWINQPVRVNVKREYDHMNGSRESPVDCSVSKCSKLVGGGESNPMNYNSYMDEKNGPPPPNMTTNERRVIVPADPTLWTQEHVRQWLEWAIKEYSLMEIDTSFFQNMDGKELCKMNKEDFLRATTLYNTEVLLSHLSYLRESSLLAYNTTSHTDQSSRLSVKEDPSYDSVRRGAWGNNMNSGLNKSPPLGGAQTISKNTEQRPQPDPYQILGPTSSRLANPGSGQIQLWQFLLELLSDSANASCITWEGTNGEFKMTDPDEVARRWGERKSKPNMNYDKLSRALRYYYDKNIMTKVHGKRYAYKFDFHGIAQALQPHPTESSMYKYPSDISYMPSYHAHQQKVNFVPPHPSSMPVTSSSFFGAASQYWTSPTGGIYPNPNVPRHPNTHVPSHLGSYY
# In short: (§1)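 Human transcription factors were made in yeast as GST fusions, captured on glutathione beads and barcoded with DNA. With a tag-only sample included, the pool was incubated with 200 nmole of a random double-stranded 16-mer DNA library in Tris/NaCl/DTT/glycerol buffer at room temperature for 30 min, then crosslinked with 0.1% formaldehyde after washing, ligated by proximity, amplified and sequenced. For binding signal, each hexamer's read frequency for a factor is divided by its frequency for the tag-only sample.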
# ELK1 = target: T2, ELK1 (Homo sapiens, UniProt P19419 1-428); conditions: protein: recombinant; tags: N-terminal GST; dsDNA, one strand shown
# T2 sequence: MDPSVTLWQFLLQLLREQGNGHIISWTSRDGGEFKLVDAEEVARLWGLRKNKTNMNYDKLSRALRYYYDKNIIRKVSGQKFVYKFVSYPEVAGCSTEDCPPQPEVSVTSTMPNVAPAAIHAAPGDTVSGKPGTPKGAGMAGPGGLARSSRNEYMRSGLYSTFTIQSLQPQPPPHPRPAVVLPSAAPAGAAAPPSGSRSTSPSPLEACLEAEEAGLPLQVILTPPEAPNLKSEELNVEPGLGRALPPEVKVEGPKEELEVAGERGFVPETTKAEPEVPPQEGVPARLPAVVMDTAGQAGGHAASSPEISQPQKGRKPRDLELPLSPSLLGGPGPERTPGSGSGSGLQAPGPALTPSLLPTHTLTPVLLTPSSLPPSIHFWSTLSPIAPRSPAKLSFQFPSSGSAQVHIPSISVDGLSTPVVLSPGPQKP
# In short: as §1
# GABPA = target: T3, GABPA (Homo sapiens, UniProt Q06546 1-454); conditions: protein: recombinant; tags: N-terminal GST; dsDNA, one strand shown
# T3 sequence: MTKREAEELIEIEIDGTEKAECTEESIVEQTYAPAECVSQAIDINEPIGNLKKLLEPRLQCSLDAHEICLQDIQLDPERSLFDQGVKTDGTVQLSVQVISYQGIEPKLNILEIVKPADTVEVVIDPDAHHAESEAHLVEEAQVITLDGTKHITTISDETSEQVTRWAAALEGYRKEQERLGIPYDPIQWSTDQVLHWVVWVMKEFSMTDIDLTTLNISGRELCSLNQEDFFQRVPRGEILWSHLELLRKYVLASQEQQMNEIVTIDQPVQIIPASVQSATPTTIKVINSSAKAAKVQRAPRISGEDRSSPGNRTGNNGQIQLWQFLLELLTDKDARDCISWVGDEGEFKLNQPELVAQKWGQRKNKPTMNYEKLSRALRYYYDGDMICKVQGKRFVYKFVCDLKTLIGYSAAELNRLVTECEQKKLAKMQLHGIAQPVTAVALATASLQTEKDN
# In short: as §1
# ERG = target: T4, ERG (Homo sapiens, UniProt P11308 1-479); conditions: protein: recombinant; tags: N-terminal GST; dsDNA, one strand shown
# T4 sequence: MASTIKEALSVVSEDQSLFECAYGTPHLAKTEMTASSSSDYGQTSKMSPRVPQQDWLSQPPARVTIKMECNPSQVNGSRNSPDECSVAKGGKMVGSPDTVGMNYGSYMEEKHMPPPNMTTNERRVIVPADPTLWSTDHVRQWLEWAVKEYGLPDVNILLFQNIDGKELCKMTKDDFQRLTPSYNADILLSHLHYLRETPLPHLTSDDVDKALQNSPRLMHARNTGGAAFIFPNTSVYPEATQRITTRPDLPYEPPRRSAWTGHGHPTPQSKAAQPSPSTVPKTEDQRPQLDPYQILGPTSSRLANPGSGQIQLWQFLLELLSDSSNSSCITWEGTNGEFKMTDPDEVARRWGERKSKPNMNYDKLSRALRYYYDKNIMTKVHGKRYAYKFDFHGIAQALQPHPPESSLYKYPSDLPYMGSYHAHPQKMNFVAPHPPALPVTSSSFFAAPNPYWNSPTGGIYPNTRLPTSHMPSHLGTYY
# In short: as §1
# ELF1 = ELF1 (Homo sapiens, UniProt P32519 1-619); conditions: protein: recombinant; tags: N-terminal GST; dsDNA, one strand shown
# In short: as §1
# EHF = target: T5, EHF (Homo sapiens, UniProt Q9NZC4 1-300); conditions: protein: recombinant; tags: N-terminal GST; dsDNA, one strand shown
# T5 sequence: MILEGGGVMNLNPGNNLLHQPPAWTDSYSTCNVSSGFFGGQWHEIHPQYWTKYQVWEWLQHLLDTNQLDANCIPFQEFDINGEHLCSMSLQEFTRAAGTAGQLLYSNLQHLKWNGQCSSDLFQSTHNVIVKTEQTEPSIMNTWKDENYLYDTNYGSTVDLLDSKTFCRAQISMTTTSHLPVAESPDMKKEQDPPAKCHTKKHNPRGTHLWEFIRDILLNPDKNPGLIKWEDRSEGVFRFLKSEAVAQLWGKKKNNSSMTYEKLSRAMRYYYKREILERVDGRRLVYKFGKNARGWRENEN
# In short: as §1
# SPI1 = SPI1 (Homo sapiens, UniProt P17947 1-270); conditions: protein: recombinant; tags: N-terminal GST; dsDNA, one strand shown
# In short: as §1
# SPIB = SPIB (Homo sapiens, UniProt Q01892 1-262); conditions: protein: recombinant; tags: N-terminal GST; dsDNA, one strand shown
# In short: as §1
# ELK3 = target: T6, ELK3 (Homo sapiens, UniProt P41970 1-407); conditions: protein: recombinant; tags: N-terminal GST; dsDNA, one strand shown
# T6 sequence: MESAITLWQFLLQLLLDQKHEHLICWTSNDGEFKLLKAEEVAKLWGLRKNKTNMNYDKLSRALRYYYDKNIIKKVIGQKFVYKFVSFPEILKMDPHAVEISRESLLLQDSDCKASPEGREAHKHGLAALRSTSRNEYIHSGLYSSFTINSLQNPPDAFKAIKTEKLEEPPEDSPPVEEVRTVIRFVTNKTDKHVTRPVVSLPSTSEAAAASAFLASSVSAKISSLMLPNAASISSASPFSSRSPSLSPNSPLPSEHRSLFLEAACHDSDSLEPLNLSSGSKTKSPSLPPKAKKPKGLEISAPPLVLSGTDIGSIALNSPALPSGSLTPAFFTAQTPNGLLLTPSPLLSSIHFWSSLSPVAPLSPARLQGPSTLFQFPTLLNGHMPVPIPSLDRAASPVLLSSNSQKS
# In short: as §1
# FEV = target: T7, FEV (Homo sapiens, UniProt Q99581 1-238); conditions: protein: recombinant; tags: N-terminal GST; dsDNA, one strand shown
# T7 sequence: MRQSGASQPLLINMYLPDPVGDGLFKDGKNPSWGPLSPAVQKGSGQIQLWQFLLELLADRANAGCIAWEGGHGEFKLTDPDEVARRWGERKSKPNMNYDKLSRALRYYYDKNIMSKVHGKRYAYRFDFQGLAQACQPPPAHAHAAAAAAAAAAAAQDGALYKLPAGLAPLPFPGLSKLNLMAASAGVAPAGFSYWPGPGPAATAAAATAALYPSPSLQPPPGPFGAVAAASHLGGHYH
# In short: as §1
# ETV5 = ETV5 (Homo sapiens, UniProt P41161 1-510); conditions: protein: recombinant; tags: N-terminal GST; dsDNA, one strand shown
# In short: as §1
# HSF1 = HSF1 (Homo sapiens, UniProt Q00613 1-529); conditions: protein: recombinant; tags: N-terminal GST; chain copies: 3; dsDNA, one strand shown
# In short: as §1
# SPIC = target: T8, SPIC (Homo sapiens, UniProt Q8N5J4 1-248); conditions: protein: recombinant; tags: N-terminal GST; dsDNA, one strand shown
# T8 sequence: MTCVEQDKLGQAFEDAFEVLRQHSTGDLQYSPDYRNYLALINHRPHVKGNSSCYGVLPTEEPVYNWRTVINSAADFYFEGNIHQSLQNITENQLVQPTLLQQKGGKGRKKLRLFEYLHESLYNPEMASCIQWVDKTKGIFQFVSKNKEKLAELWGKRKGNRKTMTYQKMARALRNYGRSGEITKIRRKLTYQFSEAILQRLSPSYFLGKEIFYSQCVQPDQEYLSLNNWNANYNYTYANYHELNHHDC
# In short: as §1
# ELF4 = ELF4 (Homo sapiens, UniProt Q99607 1-663); conditions: protein: recombinant; tags: N-terminal GST; dsDNA, one strand shown
# In short: as §1
# ELK4 = target: T9, ELK4 (Homo sapiens, UniProt P28324-2 1-405); conditions: protein: recombinant; tags: N-terminal GST; dsDNA, one strand shown
# T9 sequence: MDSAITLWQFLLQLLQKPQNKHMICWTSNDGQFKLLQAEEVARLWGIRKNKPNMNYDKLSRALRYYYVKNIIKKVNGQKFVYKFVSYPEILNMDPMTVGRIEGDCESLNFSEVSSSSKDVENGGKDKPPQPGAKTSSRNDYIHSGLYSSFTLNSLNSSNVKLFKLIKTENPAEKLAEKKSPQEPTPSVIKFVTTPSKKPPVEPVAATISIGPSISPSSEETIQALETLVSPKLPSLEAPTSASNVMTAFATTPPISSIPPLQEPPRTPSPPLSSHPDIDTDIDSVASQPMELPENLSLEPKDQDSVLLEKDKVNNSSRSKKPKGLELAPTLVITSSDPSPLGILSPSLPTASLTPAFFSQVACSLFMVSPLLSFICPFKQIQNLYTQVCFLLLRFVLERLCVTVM
# In short: as §1
# ETV2 = target: T10, ETV2 (Homo sapiens, UniProt O00321 1-342); conditions: protein: recombinant; tags: N-terminal GST; dsDNA, one strand shown
# T10 sequence: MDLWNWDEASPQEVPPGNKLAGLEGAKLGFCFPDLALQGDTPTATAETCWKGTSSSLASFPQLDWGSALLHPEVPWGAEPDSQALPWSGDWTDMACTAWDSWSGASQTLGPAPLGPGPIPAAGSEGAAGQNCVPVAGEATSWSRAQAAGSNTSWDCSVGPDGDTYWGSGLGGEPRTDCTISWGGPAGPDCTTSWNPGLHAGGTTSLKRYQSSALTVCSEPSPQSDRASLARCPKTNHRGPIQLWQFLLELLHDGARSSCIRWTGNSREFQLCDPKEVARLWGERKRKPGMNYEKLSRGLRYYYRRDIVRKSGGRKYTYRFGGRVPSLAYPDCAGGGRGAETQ
# In short: as §1
# ELF3 = target: T11, ELF3 (Homo sapiens, UniProt P78545 1-371); conditions: protein: recombinant; tags: N-terminal GST; dsDNA, one strand shown
# T11 sequence: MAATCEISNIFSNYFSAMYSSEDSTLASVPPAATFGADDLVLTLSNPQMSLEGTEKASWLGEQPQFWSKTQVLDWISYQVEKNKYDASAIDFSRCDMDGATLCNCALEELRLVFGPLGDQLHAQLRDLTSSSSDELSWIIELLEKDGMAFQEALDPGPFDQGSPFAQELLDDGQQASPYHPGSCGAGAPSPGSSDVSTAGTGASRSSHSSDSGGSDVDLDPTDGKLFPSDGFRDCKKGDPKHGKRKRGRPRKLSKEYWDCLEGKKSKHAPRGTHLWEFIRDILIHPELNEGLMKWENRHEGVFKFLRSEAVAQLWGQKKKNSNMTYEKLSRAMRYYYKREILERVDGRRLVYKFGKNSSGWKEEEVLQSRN
# In short: as §1
# CRX = CRX (Homo sapiens, UniProt O43186 1-299); conditions: protein: recombinant; tags: N-terminal GST; dsDNA, one strand shown
# In short: as §1
# ETV1 = ETV1 (Homo sapiens, UniProt P50549 1-477); conditions: protein: recombinant; tags: N-terminal GST; dsDNA, one strand shown
# In short: as §1
# Chain of ETV1 (P50549 whole entry): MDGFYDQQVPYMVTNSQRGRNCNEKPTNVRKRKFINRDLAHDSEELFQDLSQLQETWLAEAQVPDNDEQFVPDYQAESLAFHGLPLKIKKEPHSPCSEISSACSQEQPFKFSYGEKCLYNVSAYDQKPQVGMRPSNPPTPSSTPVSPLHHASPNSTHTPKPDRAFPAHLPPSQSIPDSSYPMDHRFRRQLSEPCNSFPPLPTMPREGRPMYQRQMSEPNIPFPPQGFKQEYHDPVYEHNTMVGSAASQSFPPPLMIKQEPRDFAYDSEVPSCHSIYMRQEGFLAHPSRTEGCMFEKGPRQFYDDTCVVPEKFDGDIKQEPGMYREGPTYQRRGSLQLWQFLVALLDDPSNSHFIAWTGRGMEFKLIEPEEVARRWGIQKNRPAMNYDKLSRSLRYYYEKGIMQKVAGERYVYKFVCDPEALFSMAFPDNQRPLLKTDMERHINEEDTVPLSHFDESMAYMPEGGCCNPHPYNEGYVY
# Chain of ELF1 (P32519 whole entry): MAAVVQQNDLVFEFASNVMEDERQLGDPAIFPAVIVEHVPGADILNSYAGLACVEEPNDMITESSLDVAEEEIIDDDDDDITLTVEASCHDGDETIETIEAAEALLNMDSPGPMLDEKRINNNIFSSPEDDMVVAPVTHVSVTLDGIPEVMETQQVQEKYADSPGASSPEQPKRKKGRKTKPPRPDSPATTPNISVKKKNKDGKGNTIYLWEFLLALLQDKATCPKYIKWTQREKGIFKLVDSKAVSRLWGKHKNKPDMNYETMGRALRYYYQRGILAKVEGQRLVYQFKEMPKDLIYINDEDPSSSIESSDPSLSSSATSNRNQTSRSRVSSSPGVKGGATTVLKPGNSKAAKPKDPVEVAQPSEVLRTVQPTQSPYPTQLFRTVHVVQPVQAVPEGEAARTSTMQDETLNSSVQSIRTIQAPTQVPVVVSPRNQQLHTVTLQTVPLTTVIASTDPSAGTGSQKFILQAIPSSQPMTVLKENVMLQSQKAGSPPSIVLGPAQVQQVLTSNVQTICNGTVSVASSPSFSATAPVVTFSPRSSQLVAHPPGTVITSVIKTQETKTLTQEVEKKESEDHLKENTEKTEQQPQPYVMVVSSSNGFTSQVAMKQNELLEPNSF
# Chain of HSF1 (Q00613 whole entry): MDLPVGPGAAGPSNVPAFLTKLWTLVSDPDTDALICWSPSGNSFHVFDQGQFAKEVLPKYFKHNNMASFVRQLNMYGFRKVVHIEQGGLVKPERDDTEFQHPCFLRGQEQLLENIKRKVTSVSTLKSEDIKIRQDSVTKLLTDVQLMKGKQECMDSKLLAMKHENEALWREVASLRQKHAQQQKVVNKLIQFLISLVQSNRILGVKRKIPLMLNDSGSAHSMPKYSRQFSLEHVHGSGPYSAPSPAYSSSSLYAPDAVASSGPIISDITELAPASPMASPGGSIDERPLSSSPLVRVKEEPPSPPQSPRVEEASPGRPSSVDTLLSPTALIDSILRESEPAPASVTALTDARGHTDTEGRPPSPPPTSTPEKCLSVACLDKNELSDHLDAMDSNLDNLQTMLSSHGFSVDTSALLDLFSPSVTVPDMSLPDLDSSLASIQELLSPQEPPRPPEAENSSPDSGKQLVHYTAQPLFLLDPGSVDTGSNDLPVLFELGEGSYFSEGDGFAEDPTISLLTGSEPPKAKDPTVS
# Chain of ETV5 (P41161 whole entry): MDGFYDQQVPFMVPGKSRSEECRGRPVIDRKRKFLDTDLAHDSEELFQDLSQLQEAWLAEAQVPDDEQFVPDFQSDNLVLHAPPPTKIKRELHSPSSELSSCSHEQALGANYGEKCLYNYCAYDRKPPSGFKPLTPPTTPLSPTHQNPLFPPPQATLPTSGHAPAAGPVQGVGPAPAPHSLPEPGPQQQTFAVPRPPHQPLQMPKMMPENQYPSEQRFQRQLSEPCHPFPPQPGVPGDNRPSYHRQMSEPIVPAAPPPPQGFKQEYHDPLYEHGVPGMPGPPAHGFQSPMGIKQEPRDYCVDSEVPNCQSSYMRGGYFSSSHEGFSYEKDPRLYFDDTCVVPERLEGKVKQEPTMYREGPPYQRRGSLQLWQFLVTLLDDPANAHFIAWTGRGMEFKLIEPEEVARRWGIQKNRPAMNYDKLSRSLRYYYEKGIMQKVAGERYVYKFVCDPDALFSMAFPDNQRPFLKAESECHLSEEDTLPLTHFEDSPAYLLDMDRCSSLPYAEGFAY
# Chain of SPIB (Q01892 whole entry): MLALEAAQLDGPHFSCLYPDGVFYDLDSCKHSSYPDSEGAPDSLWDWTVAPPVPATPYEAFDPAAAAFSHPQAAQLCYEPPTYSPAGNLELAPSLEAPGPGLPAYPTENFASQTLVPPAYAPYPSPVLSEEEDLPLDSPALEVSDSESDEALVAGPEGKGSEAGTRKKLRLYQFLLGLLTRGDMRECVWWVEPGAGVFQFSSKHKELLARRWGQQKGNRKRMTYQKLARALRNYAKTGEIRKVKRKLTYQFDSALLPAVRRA
# Chain of CRX (O43186 whole entry): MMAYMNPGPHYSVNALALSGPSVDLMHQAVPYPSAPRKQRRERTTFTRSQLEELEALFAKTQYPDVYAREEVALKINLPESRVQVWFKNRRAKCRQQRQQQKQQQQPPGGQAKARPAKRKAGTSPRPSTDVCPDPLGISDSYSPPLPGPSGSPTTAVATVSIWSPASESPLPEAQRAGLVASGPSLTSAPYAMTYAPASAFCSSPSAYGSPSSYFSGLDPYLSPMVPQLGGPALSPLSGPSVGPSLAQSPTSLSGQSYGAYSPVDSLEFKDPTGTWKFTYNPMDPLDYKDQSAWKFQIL
# Chain of ELF4 (Q99607 whole entry): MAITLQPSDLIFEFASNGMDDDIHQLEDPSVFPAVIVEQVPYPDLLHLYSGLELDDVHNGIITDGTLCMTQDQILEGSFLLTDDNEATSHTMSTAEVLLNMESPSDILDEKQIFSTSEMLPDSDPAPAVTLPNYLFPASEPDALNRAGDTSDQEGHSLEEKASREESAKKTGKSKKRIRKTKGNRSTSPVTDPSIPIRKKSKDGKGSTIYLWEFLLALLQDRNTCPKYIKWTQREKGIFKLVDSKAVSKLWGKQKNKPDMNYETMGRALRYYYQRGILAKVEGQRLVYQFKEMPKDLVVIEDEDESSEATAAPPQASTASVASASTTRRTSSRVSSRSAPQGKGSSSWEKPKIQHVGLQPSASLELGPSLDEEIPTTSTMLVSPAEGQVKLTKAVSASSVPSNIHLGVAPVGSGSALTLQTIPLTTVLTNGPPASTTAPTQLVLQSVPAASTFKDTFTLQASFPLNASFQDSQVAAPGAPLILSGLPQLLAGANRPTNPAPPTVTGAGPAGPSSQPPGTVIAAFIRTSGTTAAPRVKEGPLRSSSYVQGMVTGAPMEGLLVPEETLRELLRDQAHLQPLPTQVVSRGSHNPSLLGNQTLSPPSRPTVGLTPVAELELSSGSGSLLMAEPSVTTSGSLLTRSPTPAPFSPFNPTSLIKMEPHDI
sequence,measurement,setting,value
CTAAAA,binding signal,FLI1,"1.13 fold enrichment (6-mer frequency, TF over GST control)"
same,binding signal,ELK1,"1.12 fold enrichment (6-mer frequency, TF over GST control)"
same,binding signal,GABPA,"1.18 fold enrichment (6-mer frequency, TF over GST control)"
same,binding signal,ERG,"1.2 fold enrichment (6-mer frequency, TF over GST control)"
same,binding signal,ELF1,"1.13 fold enrichment (6-mer frequency, TF over GST control)"
same,binding signal,EHF,"1.1 fold enrichment (6-mer frequency, TF over GST control)"
same,binding signal,SPI1,"1.26 fold enrichment (6-mer frequency, TF over GST control)"
same,binding signal,SPIB,"1.1 fold enrichment (6-mer frequency, TF over GST control)"
same,binding signal,ELK3,"1.13 fold enrichment (6-mer frequency, TF over GST control)"
same,binding signal,FEV,"1.09 fold enrichment (6-mer frequency, TF over GST control)"
same,binding signal,ETV5,"1.16 fold enrichment (6-mer frequency, TF over GST control)"
same,binding signal,HSF1,"1.26 fold enrichment (6-mer frequency, TF over GST control)"
same,binding signal,SPIC,"1.25 fold enrichment (6-mer frequency, TF over GST control)"
same,binding signal,ELF4,"1.24 fold enrichment (6-mer frequency, TF over GST control)"
same,binding signal,ELK4,"1.21 fold enrichment (6-mer frequency, TF over GST control)"
same,binding signal,ETV2,"1.21 fold enrichment (6-mer frequency, TF over GST control)"
same,binding signal,ELF3,"1.12 fold enrichment (6-mer frequency, TF over GST control)"
same,binding signal,CRX,"1.4 fold enrichment (6-mer frequency, TF over GST control)"
same,binding signal,ETV1,"1.19 fold enrichment (6-mer frequency, TF over GST control)"
